These results are taken from PubChem BioAssay AID1491 (National Center for Advancing Translational Sciences (NCATS), 2009).

SMILES strings stand for the structures. Records with an inconclusive call do not appear. The source made the active and inactive calls. Calls follow the shape of the dose curve; as a rule, active = well fitted inhibition curve with a large enough effect in the main read-out, with a control signal flat; inconclusive = small, poorly fitted or top-dose-only effect, or a change in a side signal; inactive = flat fitted curve, though single readings scatter.
Potency is read from the fitted curve at half-maximal effect.

For the assay, the target named is Neuropeptide S receptor (Homo sapiens) (UniProt Q6W5P4). Kind of assay: Confirmation Concentration-Response Assay for Antagonists of the Neuropeptide S Receptor: cAMP Signal Transduction. Conditions: CHO-NPSR cells, cAMP TR-FRET, antagonist mode; series mostly up to 22.3 µM. The source says: NIH Chemical Genomics Center [NCGC] NIH Molecular Libraries Probe Production centers Network [MLPCN] MLPCN Grant: X01-DA026210-01 Assay Submitter (PI): Heilig, Markus Alexander NCGC Assay Overview: Neuropeptide S receptor (NPSR), previously known as GPR154, is a recently de-orphanized G protein coupled receptor. Its endogenous ligand is the 20 amino acids peptide Neuropeptide S (NPS). […] NPS and its receptor are found in various tissues. Specifically they are highly expressed in brain areas that have been implicated in modulation of arousal, stress and anxiety. Central administration of NPS in mice produces an unusual profile of activity by inducing wakefulness and arousal, while at the same time suppressing anxiety. Therefore, NPSR may represent a novel drug target for the treatment of sleep and anxiety disorders. To identify NPSR antagonists, we developed a cell-based cAMP assay. NPS can stimulate the production of cAMP in Chinese hamster ovary cells stably expressing NPS receptor. This change in intracellular cAMP level can be detected by a homogeneous LANCE cAMP assay based on the TR-FRET (time resolved fluorescence resonance energy transfer) between a europium-labeled cAMP tracer complex and a cAMP-specific antibody labeled with Alexa Fluor 647. The europium-labeled cAMP tracer complex is formed by the tight interaction between Biotin-cAMP (b-cAMP) and streptavidin labeled with Europium-W8044 chelate (Eu-SA). Light pulse at 320 nm excites the europium of the cAMP tracer and the energy emitted is transferred to the Alexa molecule bound to the cAMP antibody, generating a TR-FRET signal at 665 nm. Residual energy from the europium will produce a light at 620 nm. The native unlabeled cAMP from cell lysates competes with the europium-cAMP tracer for antibody binding and reversely reduces the emission signal of Alexa by interrupting FRET between the two labeled molecules. Both emission signals from the FRET donor (620 nm) and the acceptor (665 nm) can be detected by a plate reader in the TRF mode. Expression of result in fluorescence ratio (665 nm/620 nm) helps to normalize differences due to cell density and reagent dispensing. This assay was successfully optimized to a 1536-well plate format. Select compounds from the primary screen (AID 1461) were chosen for confirmation based on potency, efficacy, SAR, and activity across other assays in PubChem and at NCGC. Other compounds are analogs of active compounds from the primary sceen.
Sequence of Neuropeptide S receptor (Homo sapiens) (Q6W5P4 whole entry, looked up): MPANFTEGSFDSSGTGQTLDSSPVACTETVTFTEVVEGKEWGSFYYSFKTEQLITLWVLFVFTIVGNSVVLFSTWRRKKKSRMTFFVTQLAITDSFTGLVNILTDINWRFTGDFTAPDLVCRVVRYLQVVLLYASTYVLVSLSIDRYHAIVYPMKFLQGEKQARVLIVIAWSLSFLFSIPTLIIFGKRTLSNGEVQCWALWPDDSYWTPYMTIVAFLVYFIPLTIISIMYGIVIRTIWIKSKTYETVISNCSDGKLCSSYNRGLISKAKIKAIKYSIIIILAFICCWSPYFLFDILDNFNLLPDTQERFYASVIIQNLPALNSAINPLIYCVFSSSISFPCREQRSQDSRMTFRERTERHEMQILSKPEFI
NCGC Assay Protocol Summary: A Chinese hamster ovary (CHO) cell line stably expressing the NPS receptor (CHO-NPSR) was obtained from Dr. Heilig lab at NIAAA and maintained in F-12 Kaighn's media (Invitrogen, Carlsbad, CA, 21127) supplemented with 10 % FBS, 100 units/ml penicillin, 100 ug/ml streptomycin and 250 ug/ml geneticin at 37C, 5% CO2 in a humidified atmosphere. Before the assay, aliquots of cells were frozen and stored at -135C. The assay was performed in 1536-well format. Data are reported for both the ratio of the two emission wavelengths, and also for the component 'donor' channel, Em2=620. […] IC50 values were determined from concentration-response data modeled with the standard Hill equation. NPS 1536-well assay protocol: (1) Fresh or frozen CHO-NPSR cells were suspended in F-12 Kaighn's media supplemented with 10 % FBS, 100 units/ml penicillin and 100 ug/ml streptomycin. Cells were plated at 4 ul/well (1200 cells) to white, tissue culture treated 1536-well plates, and then cultured at 37C, 5 % CO2 for 16 to 30 hours. (2) Add 23 nl/well of compound in DMSO solution. The final titration for each compound was between 0.6 nM and 46 uM. (3) Add 1 ul of stimulation reagent (1X HBSS buffer, 5 mM HEPES, 0.1% BSA, 500 uM RO-201724 (Sigma-Aldrich, B8279), 1.5% Alexa 647-labeled anti-cAMP antibody (from Perkin Elmer), 100 nM NPS) (4) Incubation at 37C, 5 % CO2 for 60 min. (5) Add 1 ul/well detection reagent. […]
Consider `Cn1ncnc2c(=O)n(C)c(=O)nc1-2`, for which the Potency result was “inactive”.

`CC(=O)Nc1cc([As](=O)(O)O)ccc1O`: the Potency entry was “inactive”.

Turning to `Cc1cccc(N2C(=O)NC(=O)/C(=C\c3cnn(-c4ccccc4)c3)C2=O)c1`, the Potency is 10 µM (active).

Turning to `CN(C)C(=S)SSC(=S)N(C)C`, the Potency entry was “inactive”.

With `C=C1C(=O)O[C@@H]2C[C@@H](C)[C@@H]3C=CC(=O)[C@@]3(C)[C@@H](OC(=O)CC(=O)O[C@H]3[C@@H]4C(=C)C(=O)O[C@@H]4C[C@@H](C)[C@@H]4C=CC(=O)[C@]43C)[C@H]12`, the Potency was 1 µM (active).

Turning to `Cc1c(P(=S)(c2ccccc2)c2ccccc2)[n+]2ccccc2n1C`, the Potency is 1.12 µM (active).

For `Cc1cc(C=C2C(=O)NC(=S)NC2=O)c(C)n1-c1ccc2c(c1)OCO2`, the Potency is 12.6 µM (active).

Take `CCOC(=O)c1c(-n2c(C)cc(C=C3C(=O)NC(=S)NC3=O)c2C)sc2c1CCCC2`: the Potency is 10 µM (active).

Consider `C=C(C=O)CC1CC(O)[C@]2(C)OC3CC4OC5C[C@]6(C)O[C@]7(C)CCC8OC9C[C@]%10(C)OC%11C(C)=CC(=O)OC%11CC%10OC9C[C@@H](C)C8OC7CC6O[C@]5(C)CC5OC5C4OC3CC2O1` (stereo partly specified), for which the Potency entry was “inactive”.

Take `C=CCN1C(=O)/C(=C/c2cccs2)C(=O)NC1=S`: the Potency was 11.2 µM (active).

Take `C[C@H]1CCCC(=O)CCCCCc2cc(O)cc(O)c2C(=O)O1`: the Potency entry was “inactive”.
